# Data from PubChem BioAssay (EPA / NIEHS).
# Records with an inconclusive call do not appear. Active and inactive are the calls of the source. The calls were made as follows, unless noted: active = hit-call score of the fitted dose curve at least 0.9, where 1 is the maximum; inactive = score below 0.9.
# Tests used:
# [1] = ACEA_ER_80hr: ACEA Biosciences xCELLigence Real-Time Cell Analysis on Estrogen Receptor Agonism for Proliferation (AID 2282667; active = hit-call score of the fitted dose curve at least 0.9, where 1 is the maximum); conditions: T47D proliferation, impedance (xCELLigence), 80 h
# Procedure, shortened: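 Real-time electrical impedance tracked growth of the human breast line T47D, with the 80 h post-dosing value used. Dosing spanned eight 1:4 steps down from a 100 uM final top concentration, run in duplicate.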
# [2] = APR_HepG2_CellCycleArrest_24hr: Apredica 24-hour HepG2 Assay for Cell Cycle Arrest (AID 2282905); conditions: imaging, actives raise or lower the signal;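 also: cell cycle arrest scored as ratio of 2N to 4N nuclear DNA content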
# Procedure, shortened: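 Compounds (0.39 to 200 uM, final DMSO 0.5% v/v) are applied to HepG2 cells for 24 hours; cells are then fixed, permeabilized and nuclei labeled with Hoechst 33342. Automated imaging measures DNA content, and activity is fitted in both directions against DMSO.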
# [3] = APR_HepG2_NuclearSize_24hr: Apredica 24-hour HepG2 Assay for Nuclear Size (AID 2282907); conditions: high-content imaging, actives raise or lower the signal
# Procedure, shortened: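 Nuclear size is measured by fluorescence high-content imaging of Hoechst-labelled HepG2 nuclei after 24 hr of treatment (0.39–200 uM, 0.5% DMSO). Cells are fixed in 3.7% formaldehyde before staining, and DMSO serves as the baseline for bidirectional curve fitting.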
# [4] = APR_HepG2_CellLoss_24hr: Apredica 24-hour HepG2 Assay for Cell Loss (AID 2282908); conditions: high-content imaging;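 as to AC50: fit in both directions so a hit may be cell loss or gain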
# Procedure, shortened: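 Nuclear count serves as the viability measure: treated cells are fixed, permeabilized and labelled with Hoechst 33342, and six images per well are analysed to identify valid nuclei. Doses span 0.39–200 uM, and activity in either direction is scored against DMSO.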
# [5] = APR_HepG2_MicrotubuleCSK_24hr: Apredica 24-hour HepG2 Assay for Microtubule CSK Stabilty (AID 2282909); conditions: HepG2 microtubule cytoskeleton imaging, actives raise or lower the signal
# Procedure, shortened: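 Compounds were applied to HepG2 cells for 24 hours across 0.39–200 uM in duplicate, with final DMSO at 0.5% v/v. Fixed, permeabilized cells were labeled for alpha-tubulin and nuclei, and tubulin fluorescence was quantified by imaging, fitted bidirectionally against DMSO.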
# [6] = APR_HepG2_MitoticArrest_24hr: Apredica 24-hour HepG2 Assay for Mitotic Arrest (AID 2282910); conditions: high-content imaging, actives raise or lower the signal
# Procedure, shortened: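 High-content imaging of fixed HepG2 cells labeled with Hoechst 33342 and anti-phospho-histone H3, after 24 h treatment. Ten concentrations 0.39 to 200 uM in duplicate, final DMSO 0.5%; changes fitted both directions relative to DMSO.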
# [7] = APR_HepG2_MitoMembPot_24hr: Apredica 24-hour HepG2 Assay for Mitochondrial Membrane Potential (AID 2282911); conditions: imaging, actives raise or lower the signal
# Procedure, shortened: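 Cells are dosed for 24 hr across 0.39 to 200 uM with solvent held at 0.5% DMSO. They are then stained with 250 nM MitoTracker Red CMXRos for 30 min, fixed in 3.7% formaldehyde and imaged.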
# [8] = APR_HepG2_MitoMass_24hr: Apredica 24-hour HepG2 Assay for Mitochondrial Mass (AID 2282912); conditions: high-content imaging, actives raise or lower the signal
# Procedure, shortened: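 After 24 hr of treatment at 0.39 to 200 uM, HepG2 cells take up 250 nM MitoTracker Red CMXRos for 30 min and are then fixed with 3.7% formaldehyde. Per-well images are quantified, and any change in either direction is scored against solvent.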
# [9] = APR_HepG2_p53Act_24hr: Apredica 24-hour HepG2 Assay for p53 Activation (AID 2282913); conditions: high-content imaging, actives raise or lower the signal;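 also: p53 protein immunofluorescence averaged per cell in HepG2 with Hoechst nuclei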
# Procedure, shortened: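 Human HepG2 liver cells; 24 hr cpd treatment, 0.39–200 uM, 0.5% DMSO final. Fixed in 3.7% formaldehyde, permeabilized with 0.5% Triton X-100, stained with anti-p53/Cy5 plus Hoechst 33342. Six images per well at 20x; gain or loss vs DMSO.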
# [10] = APR_HepG2_CellCycleArrest_72hr: Apredica 72-hour HepG2 Assay for Cell Cycle Arrest (AID 2282914); conditions: high-content imaging, actives raise or lower the signal
# Procedure, shortened: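 Read-out is Hoechst-stained nuclear DNA content measured by automated fluorescence imaging (20x, six images per well), fitted in both directions relative to DMSO. Human HepG2 liver cells received 0.39–200 uM compound for 72 hr at 0.5% v/v DMSO.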
# [11] = APR_HepG2_CellLoss_72hr: Apredica 72-hour HepG2 Assay for Cell Loss (AID 2282915); conditions: high-content imaging
# Procedure, shortened: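 Cell number comes from Hoechst 33342-labelled nuclei, imaged at 20x after 3.7% formaldehyde fixation. Dosing was 0.39–200 uM, ten concentrations in duplicate, 0.5% DMSO final, for 72 h. Bidirectional fit relative to DMSO baseline.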
# [12] = APR_HepG2_P-H2AX_72hr: Apredica 72-hour HepG2 Assay for H2AX Phosphorylation (AID 2282916); conditions: imaging, actives raise or lower the signal;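 also: phospho-histone H2A.x immunostain intensity per cell marking DNA damage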
# Procedure, shortened: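 Human hepatoma HepG2 cells are dosed across ten concentrations (0.39 to 200 uM, 0.5% v/v DMSO) and incubated 72 hr. Phospho-histone H2A.x is then detected by antibody staining alongside c-Jun and Hoechst, and quantified by automated fluorescence imaging.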
# [13] = APR_HepG2_MitoMembPot_72hr: Apredica 72-hour HepG2 Assay for Mitochondrial Membrane Potential (AID 2282917); conditions: imaging, actives raise or lower the signal
# Procedure, shortened: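 Membrane potential read by MitoTracker Red CMXRos (250 nM, 30 min, pre-fixation) fluorescence imaging of HepG2 after 72 hr exposure. Ten concentrations, 0.39–200 uM, duplicate wells, 0.5% DMSO; fitted in both directions against DMSO baseline.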
# [14] = APR_HepG2_MitoticArrest_72hr: Apredica 72-hour HepG2 Assay for Mitotic Arrest (AID 2282918); conditions: high-content imaging, actives raise or lower the signal
# Procedure, shortened: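 Read-out is phospho-histone H3 immunofluorescence with Hoechst nuclear segmentation, imaged at 20x. Human HepG2 liver cells received ten concentrations (0.39–200 uM, final DMSO 0.5% v/v) for 72 hr before fixation. Gain or loss of signal was fitted relative to DMSO.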
# [15] = APR_HepG2_MicrotubuleCSK_72hr: Apredica 72-hour HepG2 Assay for Microtubule CSK Stabilty (AID 2282919); conditions: HepG2 microtubule cytoskeleton, high-content imaging, actives raise or lower the signal
# Procedure, shortened: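 High-content imaging of alpha-tubulin staining in fixed HepG2 cells after 72 hr treatment with ten concentrations from 0.39 to 200 uM (0.5% DMSO). Fitting was bidirectional against DMSO; taxol served as positive control.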
# [16] = APR_HepG2_P-H2AX_24hr: Apredica 24-hour HepG2 Assay for H2AX Phosphorylation (AID 2282920); conditions: high-content imaging, actives raise or lower the signal
# Procedure, shortened: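 HepG2, 24 hr, cpd 0.39–200 uM (10 conc, duplicate), DMSO 0.5% v/v final. Fix 3.7% formaldehyde, Triton X-100 permeabilize, anti-phospho-H2A.x 1:200 + Hoechst 2 ug/mL. Imaged, bidirectional fit vs DMSO.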
# [17] = APR_HepG2_StressKinase_72hr: Apredica 72-hour HepG2 Assay for Stress Kinase (AID 2282921); conditions: HepG2 stress kinase (phospho-c-Jun) imaging, actives raise or lower the signal
# Procedure, shortened: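 After a 72 h compound treatment spanning 0.39 to 200 uM, formaldehyde-fixed cells are labelled for phosphorylated c-Jun and nuclei, imaged by automated fluorescence microscopy, and activity is fitted in both directions relative to DMSO controls.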
# [18] = APR_HepG2_StressKinase_24hr: Apredica 24-hour HepG2 Assay for Stress Kinase (AID 2282922); conditions: HepG2 stress kinase (phospho-c-Jun) imaging, actives raise or lower the signal
# Procedure, shortened: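 High-content imaging of phospho-c-Jun immunofluorescence in fixed, permeabilized HepG2 cells after 24 h dosing. Ten concentrations, 0.39 to 200 uM, run in duplicate at 0.5% v/v DMSO; gain or loss of signal versus DMSO.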
# [19] = APR_HepG2_p53Act_72hr: Apredica 72-hour HepG2 Assay for p53 Activation (AID 2282923); conditions: high-content imaging, actives raise or lower the signal;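 also: average cellular p53 protein immunofluorescence intensity in HepG2 cells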
# Procedure, shortened: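 Imaging-based endpoint: after 72 hr compound exposure (up to 200 uM, 0.5% DMSO), fixed and permeabilized monolayers were labelled with anti-p53 antibody and imaged; signal change in either direction was fitted relative to DMSO controls.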
# [20] = APR_HepG2_MitoMass_72hr: Apredica 72-hour HepG2 Assay for Mitochondrial Mass (AID 2282924); conditions: high-content imaging, actives raise or lower the signal;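 also: MitoTracker Red CMXRos stain intensity per cell imaged as mitochondrial mass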
# Procedure, shortened: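 Readout is imaged MitoTracker Red (250 nM, 30 min, pre-fixation) signal, fitted bidirectionally against DMSO baseline. Human HepG2 liver cells received compound 0.39–200 uM in duplicate for 72 hr, final DMSO 0.5%.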
smiles,measurement,setting,value
S=P(N1CC1)(N1CC1)N1CC1,outcome,[1],inactive
Cn1cc[nH]c1=S,outcome,[1],inactive
same,outcome,[2],inactive
same,outcome,[3],inactive
same,outcome,[4],inactive
same,outcome,[5],inactive
same,outcome,[6],inactive
same,outcome,[7],inactive
same,outcome,[8],inactive
same,outcome,[9],inactive
same,outcome,[10],inactive
same,outcome,[11],inactive
same,outcome,[12],inactive
same,outcome,[13],inactive
same,outcome,[14],inactive
same,outcome,[15],inactive
same,outcome,[16],inactive
same,outcome,[17],inactive
same,outcome,[18],inactive
same,outcome,[19],inactive
same,outcome,[20],inactive
FC(F)C(F)(F)COCC1CO1 (centres undefined),outcome,[1],inactive
O=C(N[C@H](CO)[C@H](O)c1ccc([N+](=O)[O-])cc1)C(Cl)Cl,outcome,[1],inactive
O=C(Cl)C(F)(F)C(F)(F)C(F)(F)C(=O)Cl,outcome,[1],inactive
CCCCN1C(=O)[C@@H]([C@H](O)C2CCCCC2)NC(=O)C12CCN(Cc1ccc(Oc3ccc(C(=O)O)cc3)cc1)CC2,outcome,[1],inactive
same,outcome,[2],inactive
same,outcome,[3],inactive
same,AC50,[4],48.3 µM (active)
same,outcome,[5],inactive
same,AC50,[6],59.8 µM (active)
same,outcome,[7],inactive
same,outcome,[8],inactive
same,outcome,[9],inactive
same,outcome,[10],inactive
same,AC50,[11],48.1 µM (active)
same,AC50,[12],46.4 µM (active)
same,outcome,[13],inactive
same,AC50,[14],54.3 µM (active)
same,outcome,[15],inactive
same,AC50,[16],67.8 µM (active)
same,AC50,[17],39.9 µM (active)
same,outcome,[18],inactive
same,AC50,[19],38.7 µM (active)
same,outcome,[20],inactive
